Screening results from PubChem.
AmpC no deterg: qHTS Inhibitors of AmpC Beta-Lactamase (assay without detergent). P00811. AmpC nitrocefin hydrolysis, absorbance 480 nm, 0.0001% Triton. Potency, µM (doses to about 57.1 µM), without a hit: at the highest dose activity change, negative = inhibition, most hits filed as inhibitors. actives 0.52% (n = 330,000). AID 485341, 2010;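 further: plate controls were no compound for no effect and no enzyme for full effect; nearly all actives have a fitted effect of over 20% in size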
Target sequence (P00811 whole entry, looked up): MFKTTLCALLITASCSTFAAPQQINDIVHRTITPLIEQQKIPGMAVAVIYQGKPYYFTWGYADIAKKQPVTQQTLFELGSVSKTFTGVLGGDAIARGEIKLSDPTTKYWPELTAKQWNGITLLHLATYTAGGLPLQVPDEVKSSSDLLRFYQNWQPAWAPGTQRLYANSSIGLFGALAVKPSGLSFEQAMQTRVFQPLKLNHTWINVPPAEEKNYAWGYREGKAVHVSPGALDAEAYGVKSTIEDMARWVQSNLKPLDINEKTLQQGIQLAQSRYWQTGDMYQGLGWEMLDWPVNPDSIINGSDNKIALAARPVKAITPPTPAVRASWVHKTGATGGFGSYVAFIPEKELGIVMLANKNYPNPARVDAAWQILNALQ
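20 mM phosphate pH 7.0 + 0.01% (detergent screen) or 0.0001% Triton X-100; 5.3 nM AmpC reagent; cpd preinc 15 min RT; nitrocefin (800 uM stock) to start; A480 q20 s × 4 min; Activity was normalised to no-enzyme and no-compound control wells.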
Pf growth 48h: Primary qHTS for delayed death inhibitors of the malarial parasite plastid, 48 hour incubation; P. falciparum luciferase growth in erythrocytes, 48 h; Potency, µM (top dose mostly 28.7 µM), for inactives: top-dose activity change, negative = inhibition, actives largely listed as inhibitors; actives 5.9% (n = 310,000); AID 504832, 2011
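Luciferase-expressing P. falciparum in infected erythrocytes (2% hematocrit, 0.1% parasitemia final) in RPMI 1640/0.5% Albumax were exposed to compound for 48 hours at 37 C, 5% CO2; growth read as luminescence.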
Pf growth 96h: Primary qHTS for delayed death inhibitors of the malarial parasite plastid, 96 hour incubation. P. falciparum luciferase reporter growth, 96 h. Potency, µM (top dose mostly 28.7 µM), inactives show top-dose activity change, negative = inhibition, hits mostly inhibitors. actives 6.9% (n = 320,000)
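Plates of compound plus infected erythrocytes (2% hematocrit, 0.05% parasitemia final) incubate 96 hours, 37 C, 5% CO2. Detection reagent added; reduced luminescence from the parasites' luciferase reporter flags inhibition.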
HCV inhibitor: qHTS Assay for Inhibitors of Hepatitis C Virus (HCV); AID 651820, 2012; Huh7.5.1 HCVcc-Cre infection, luciferase reporter, 44 h; actives 3.4% (n = 340,000); Potency, µM (top dose mostly 41.8 µM), for inactives: at the top dose activity change, negative = inhibition, hits mostly inhibitors
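Infectious HCVcc-Cre (~0.5 moi) was added to cells just after compound, with cells seeded 4 h earlier at 1,000 per well. Luciferase activity after 44 h culture reported infection; substrate was incubated 15 min at room temperature before reading.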
AmpC inh detg: qHTS Inhibitors of AmpC Beta-Lactamase (assay with detergent); AmpC hydrolysis of nitrocefin, absorbance 480 nm, 0.01% Triton; Potency, µM (series often up to 114 µM), inactives show at the highest dose activity change, negative = inhibition, most hits filed as inhibitors; actives 0.041% (n = 370,000);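 further: 0% = no-compound wells and -100% = no-enzyme wells; nearly all actives have a fitted effect of over 25% in size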
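20 mM phosphate pH 7.0 + 0.01% (detergent screen) or 0.0001% Triton X-100; 5.3 nM AmpC reagent; cpd preinc 15 min RT; nitrocefin (800 uM stock) to start; A480 q20 s × 4 min; Activity was normalised to no-enzyme and no-compound control wells.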
AMA1 RON2 block: qHTS for Inhibitors of AMA1-RON; Towards Development of Antimalarial Drug Lead: Primary Screen; AID 720542, 2013; Plasmodium falciparum AMA1 (3D7) - RON2 peptide interaction; actives 0.2% (n = 360,000); AlphaScreen AMA1-biotinylated RON2 peptide binding; Potency, µM (series often up to 58.2 µM), inactives show top-dose activity change, negative = inhibition, actives largely listed as inhibitors;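 further: 0% = vehicle wells and -100% = peptide control; nearly all actives have a fitted effect of over 45% in size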
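AMA1 (3D7) with his tag at 25 nM final met compounds first, then biotinylated RON2 peptide at 25 nM; detection used donor plus acceptor beads, 10 µg/mL apiece, read by AlphaScreen after 30 min at room temperature.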
Active calls of the source: *; ? = inconclusive; . = no result shown; ! = not confirmed by another sample; [ ] = dose if it differs, or a comment. Only some compounds are listed: those with a hit (about 11% of all), similar ones and a draw of the others. The call rests on the fitted dose curve; in most records, active means well fitted curve in the direction sought with a large enough effect; inconclusive means small, poorly fitted or top-dose-only effect, or another doubt; inactive means no such curve, though single readings can be large; an effect the other way counts as inactive or inconclusive. Unless noted, on the % scale 0 is the no-effect control and ±100 the full control effect; potency means the concentration at half of the fitted maximal effect.

SMILES	AmpC no deterg	Pf growth 48h	Pf growth 96h	HCV inhibitor	AmpC inh detg	AMA1 RON2 block
COc1cccc(NC(=O)c2nnn(Cc3cccc(C(F)(F)F)c3)c2N)c1	.	.	.	.	22%	.
Cc1cc(-c2nnco2)c(C)n1-c1ccc(F)cc1	-17%	64%	-3%	-1%	3%	-2%
CC12CCC(C)(c3nc4ccccc4nc31)C2(C)C	1%	10%	?	20%	-1%	-4%
CN(C)c1ccc(C=c2c3ccccc3n3c2cc(-c2ccccc2)[n+]3C)cc1	.	.	.	?	.	32µM*
Cc1ccc(C(=O)c2c3ccc([N+](=O)[O-])cc3[n+]([O-])n2CCC(N)=O)cc1	-23%	-21%	0%	13µM*	-10%	4%
CN(C)c1ncc(CN2CCC(C(=O)Nc3ccc(-n4cccn4)cc3)CC2)s1	1%	2.6µM*	17%	14%	0%	12%
CCC(CC)c1nn2c(=O)cc(COc3ccc(NC(=O)c4ccc(Cl)cc4)cc3)nc2s1	.	.	.	.	1%	.
CCOC(=O)c1cccc(NC(=O)N2CCC(CN3CCCCCC3)CC2)c1	.	.	.	.	13%	.
COc1ccc2[nH]cc(CCN(C)C)c2c1	-12%	7%	9%	-9%	-5%	-6%
COCCn1c(C)cc(/C=N/NC(=O)c2cc3ccccc3cc2O)c1C	-40%	3.7µM*	9.3µM*	?	7%	44%
CCc1nc2ccc(C(=O)N3CCN(c4ccc([N+](=O)[O-])cc4)CC3)cc2nc1CC	121%	?	?	13µM*	2%	-21%
CC(=O)Nc1cccc(Nc2nc3ccccc3n3c(C)nnc23)c1	.	.	.	.	21%	.
Cn1nnnc1Sc1ncnc2scc(-c3cccc(F)c3)c12	-4%	4.7µM*	?	.	-4%	.
COCCn1c(SCc2nc(N)nc(Nc3ccccc3C)n2)nc2ccccc2c1=O	37%	6%	?	?	5%	5%
CCCN(C(=O)NCc1noc2ccc(C)cc12)c1ccc(Cl)c(Cl)c1	.	.	.	.	0%	.
N#CC1=C(N)Oc2cc(O)ccc2C1c1ccccc1 (configuration not stated)	-24%	1%	.	0%	5%	-7%
CCOC(=O)C1(Cc2ccccc2Cl)CCN(C(=O)c2cnccn2)CC1	94%	7%	9.3µM*	2%	1%	-13%
COc1ccc(-c2noc(CCC(=O)NCCN3CCN(c4ccccc4F)CC3)n2)cc1	153%	-10%	69%	6.3µM*	-2%	-5%
CC1=C(C)/C(=N\OS(=O)(=O)c2ccc(C)cc2)C=CC1=O	-28%	?	-1%	?	0%	?
Cc1cccn2c(=O)c3cc(C(=O)NC(C)C)n(C)c3nc12	.	.	.	.	2%	.
O=C(CC(=O)NC1CCCCC1)N/N=C/c1ccc(Cl)cc1	-21%	0%	4.7µM*	0%	-13%	3%
COc1ccccc1N1CCN(C(=O)c2sc3ncnc(N4CCN(c5ccccn5)CC4)c3c2C)CC1	153%	12µM*	2%	?	-6%	-18%
Cc1ccc(NC(=O)C(Cc2ccccc2)NS(=O)(=O)c2ccc3c(c2)c(=O)n(C)c(=O)n3C)c(C)c1 (configuration not stated)	.	.	.	.	14%	.
CCNc1nc(N)nc(Oc2ccc(OCC(=O)OC)nn2)n1	.	.	.	.	0%	.
COc1ccccc1OCC(=O)NCC1CCCN(C(=O)c2ccccc2SC)C1 (configuration not stated)	15%	-19%	2%	1%	-13%	0%
SMILES	AmpC no deterg	Pf growth 48h	Pf growth 96h	HCV inhibitor	AmpC inh detg	AMA1 RON2 block
CN(C)CCCNC(=S)NCC(c1ccc(Cl)cc1Cl)c1c[nH]c2ccccc12 (configuration not stated)	151%	?	2.1µM*	11µM*	-10%	?
N=C1CCC(=N)c2c1c(O)c1ccccc1c2O	-53%	?	?	-18%	-10%	20µM*
CCCCNC(=O)c1cc2c(-c3ccc(Cl)cc3)nn(C)c2s1	-13%	.	?	-17%	?	0%
CC1(C)CC2(CC(c3ccc(F)cc3)c3ccc(O)cc3O2)NC(=S)N1 (configuration not stated)	-35%	2.3µM*	-16%	-23%	-3%	25%
COc1ccc(-c2c(C#N)c(N)nc3sc(C(=O)c4ccccc4)c(N)c23)cc1	-18%	9.3µM*	-10%	?	-1%	17%
CCCc1c(OCCCCc2nn[nH]n2)ccc(C(C)=O)c1O	-31%	?	11µM*!	2%[8.37 µM]	-7%	23%
CC(C)(C)c1ccc(S(=O)(=O)N2CCN(CC(=O)NC(=O)NC3CCCCC3)CC2)cc1	-5%	-21%	2.9µM*	-1%	-15%	-21%
COc1ccc(-n2ncc3c2ncn2nc(-c4ccc(OC)c(OC)c4)nc32)cc1	.	.	.	.	13%	.
Cc1cc(C)cc(N2C(N)=NC(N)=NC2c2cccc(Cl)c2)c1 (configuration not stated)	-5%	1.2µM*	5%	-9%	-2%	-1%
c1ccc(-c2cc(-c3ccccc3)[n+](-c3ccccc3)c(-c3ccccc3)c2)cc1	21%	0.29µM*	0.37µM*	?	3%	-7%
CN(C)c1nc(N(C)C)nc(N(C#N)CCOc2ccccc2)n1	-14%	?	?	11µM*	-1%	10%
O=C(Nc1ccc(C(=O)OCc2cc(=O)n3c4c(sc3n2)CCCC4)cc1)c1ccc(F)cc1	.	.	.	.	8%	.
Cc1nc(N2CCOCC2)c2c(C(=O)N3CCN(c4ccccc4F)CC3)c(C)oc2n1	.	.	.	.	-3%	.
Cc1ccc(S(=O)(=O)N(C)C[C@@H]2Oc3ccc(NS(=O)(=O)c4ccccc4)cc3CC(=O)N([C@@H](C)CO)C[C@H]2C)cc1	.	.	.	0.56µM*	.	9%
